Assay results: paper PMC5540273 (PLoS ONE, 2017)

Assays:
Conditions in all cases: concentration: 1 μM, replicates: in singlicate; n = 1
CSK = tested on: CSK
CSNK1A1L = tested on: CSNK1A1L
CSNK1A1 = tested on: CSNK1A1
CSNK1D = tested on: CSNK1D
CSNK1E = tested on: CSNK1E
CSNK1G1 = tested on: CSNK1G1
CSNK1G2 = tested on: CSNK1G2
CSNK1G3 = tested on: CSNK1G3
CSNK2A1 = tested on: CSNK2A1
CSNK2A2 = tested on: CSNK2A2
CTK = tested on: T1, CTK
T1 construct: gene MATK

DAPK1 = tested on: DAPK1
DAPK2 = tested on: DAPK2
DAPK3 = tested on: DAPK3
DCAMKL1 = tested on: T2, DCAMKL1
T2 construct: gene DCLK1

DCAMKL2 = tested on: T3, DCAMKL2
T3 construct: gene DCLK2

DCAMKL3 = tested on: T4, DCAMKL3
T4 construct: gene DCLK3

DDR1 = tested on: DDR1
DDR2 = tested on: DDR2
DLK = tested on: T5, DLK
T5 construct: gene MAP3K12
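Further: KINOMEscan kinase panel screen.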

Structure (SMILES) | %Inh (CSK) [%] | %Inh (CSNK1A1L) [%] | %Inh (CSNK1A1) [%] | %Inh (CSNK1D) [%] | %Inh (CSNK1E) [%] | %Inh (CSNK1G1) [%] | %Inh (CSNK1G2) [%] | %Inh (CSNK1G3) [%] | %Inh (CSNK2A1) [%] | %Inh (CSNK2A2) [%] | %Inh (CTK) [%] | %Inh (DAPK1) [%] | %Inh (DAPK2) [%] | %Inh (DAPK3) [%] | %Inh (DCAMKL1) [%] | %Inh (DCAMKL2) [%] | %Inh (DCAMKL3) [%] | %Inh (DDR1) [%] | %Inh (DDR2) [%] | %Inh (DLK) [%]
CNc1nc(-c2ccc3c(N)n[nH]c3c2)cc(N2C[C@@H](C(=O)Nc3ccccc3)CC[C@H]2C)n1 [GSK2298859] | 0 | 6 | 0 | 15 | 36 | 16 | 0 | 28 | 2 | 3 | 0 | 11 | 30 | 43 | 53 | 11 | 76 | 6 | 8 | 11
CNCc1ccc2nc(NC(=O)c3ccc(C(C)(C)C)cc3)cn2c1 | 0 | 0 | 2 | 11 | 3 | 9 | 0 | 87 | 42 | 4 | 45 | 0 | 0 | 1 | 15 | 4 | 24 | 9 | 24 | 27
COc1ccc(Nc2nccc(N3CCC(NC(=O)C(C)c4ccc(Cl)cc4)C3)n2)cc1 (centres unmarked) [GSK1379735] | 0 | 1 | 10 | 0 | 11 | 0 | 0 | 23 | 12 | 14 | 4 | 0 | 0 | 0 | 0 | 6 | 29 | 28 | 16 | 13
COc1ccc(Nc2nccc(NCCNC(=O)Nc3cc(C)ccc3C)n2)cc1 [GSK1379899] | 0 | 1 | 0 | 4 | 22 | 0 | 0 | 15 | 1 | 0 | 4 | 0 | 0 | 0 | 0 | 0 | 0 | 9 | 0 | 10
COc1cccc(NC(=O)Nc2ccc(C)c(-c3ccc(C(=O)Nc4ccncc4)cc3)c2)c1 [GSK1398474] | 0 | 0 | 0 | 31 | 42 | 8 | 25 | 34 | 0 | 10 | 0 | 28 | 8 | 0 | 1 | 7 | 0 | 94.2 | 36 | 6
COc1cccc(CNC(=O)NC2CCN(c3ccnc(Nc4ccc(F)cc4)n3)C2)c1 (centres unmarked) [GSK1379723] | 0 | 21 | 19 | 4 | 11 | 0 | 0 | 16 | 0 | 2 | 22 | 0 | 22 | 7 | 9 | 0 | 0 | 7 | 0 | 0
CS(=O)(=O)CCNCc1nc(-c2ccc3ncnc(Nc4ccc5c(cnn5Cc5ccccc5)c4)c3c2)cs1.Cl.Cl [GW569716] | 0 | 0 | 0 | 2 | 21 | 1 | 0 | 3 | 0 | 37 | 0 | 0 | 0 | 0 | 9 | 0 | 4 | 0 | 24 | 53
COC(=O)C(NC(=O)NC1CCN(c2ccnc(Nc3ccc(F)cc3)n2)C1)c1ccccc1 (centres unmarked) [GSK1379712] | 0 | 3 | 0 | 92 | 19 | 5 | 1 | 25 | 3 | 0 | 0 | 15 | 0 | 25 | 17 | 12 | 0 | 0 | 39 | 0
Cc1ccc(NC(=O)Nc2ccc(Cl)c(C(F)(F)F)c2)cc1-c1ccc(C(=O)Nc2ccncc2)cc1 [GSK1398470] | 0 | 9 | 22 | 7 | 7 | 11 | 24 | 21 | 21 | 0 | 0 | 8 | 21 | 0 | 0 | 11 | 5 | 97.3 | 63 | 0
O=C(Nc1n[nH]c2nc(-c3cccs3)c(Br)cc12)C1CC1 [SB-735297] | 12 | 6 | 0 | 0 | 0 | 0 | 0 | 17 | 26 | 51 | 13 | 0 | 0 | 0 | 0 | 0 | 0 | 0 | 0 | 0
